In PubChem BioAssay AID624002 (National Center for Advancing Translational Sciences (NCATS), 2012):
The list shows a part of the results. Inconclusive results are not listed. The source made the active and inactive calls. Calls come from the whole dose curve; as a rule, active = well fitted inhibition curve with a large enough effect; inconclusive = small, poorly fitted or top-dose-only effect; inactive = no such curve, though single readings can be large or run the other way.

Target: Isocitrate dehydrogenase [NADP] cytoplasmic (Homo sapiens) (UniProt O75874)
Sequence (O75874 whole entry R132H, change not shown): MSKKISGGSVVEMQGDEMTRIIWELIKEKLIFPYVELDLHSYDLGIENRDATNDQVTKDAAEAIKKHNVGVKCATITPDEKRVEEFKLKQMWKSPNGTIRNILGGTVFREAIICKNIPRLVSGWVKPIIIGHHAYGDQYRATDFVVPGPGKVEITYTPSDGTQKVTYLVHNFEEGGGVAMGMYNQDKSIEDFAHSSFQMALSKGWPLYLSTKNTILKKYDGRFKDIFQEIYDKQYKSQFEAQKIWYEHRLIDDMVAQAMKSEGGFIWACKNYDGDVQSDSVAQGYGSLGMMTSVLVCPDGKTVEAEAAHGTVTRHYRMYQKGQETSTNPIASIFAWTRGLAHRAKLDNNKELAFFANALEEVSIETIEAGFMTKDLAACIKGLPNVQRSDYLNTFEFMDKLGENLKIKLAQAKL
Assay: qHTS for Inhibitors of mutant isocitrate dehydrogenase 1 (IDH1): Confirmation of Cherrypicks; note: nearly all actives have a fitted effect of over 50% in size
Conditions: IDH1 R132H enzyme, NADPH diaphorase/resazurin fluorescence
Text: Malignant glioblastomas (WHO grade IV), including primary and secondary glioblastomas, are among the most lethal with a median survival of one year, and unfortunately they are also the most prevalent type of brain tumors. By and large the standard of care of gliomas remains the use of the oral alkylating agent temozolomide and radiotherapy following surgical tumor resection. There is an urgent unmet medical need for novel therapeutics for gliomas. IDH mutations occur in up to 70% of grade II-IV secondary glioblastomas, and IDH1 R132H is the most prevalent mutation. […] Wild-type IDH1 catalyzes the conversion of isocitrate to -ketoglutarate with the concomitant reduction of NADP+ to NADPH. […] Inhibition of the IDH1 R132H enzymatic reaction leads to an increase in the amount of NADPH relative to a DMSO control and a concomitant increase in the fluorescence of the diaphorase/resazurin enzyme product resorufin at 590 nm. […]
Enzyme buffer was dispensed into black, solid 1536-well plates at 3 microL/well in 20 mM Tris buffer, pH 7.5, containing final concentrations of 10 mM MgCl2, 20 mM NaCl, 0.001% Tween20, 0.05% BSA, 2 mM beta-ME and 5.2 nM IDH1 R132H. […] The inherent compound fluorescence was measured at this point at 590 nm on a ViewLux plate reader (Ex 525, Em 598, bodipy filter). […] The %Activity was determined from the corrected fluorescence values. […]
Potency is the fitted concentration of half-maximal effect.

Q: CC(C)(C)c1ccc(S(=O)(=O)Nc2ccc(O)c(Sc3nc4ccccc4s3)c2)cc1 was tested. Which Potency did it give?
A: 15.8 µM (active)
